In experiment [1] the target is Cytochrome P450 1A2 (Homo sapiens) (UniProt P05177). In words: p450-cyp1a2 (AID 410; calls by dose curve; also: potency is read from the fitted curve at half-maximal effect). Put shortly:
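O-Demethylation of luciferin 6' methyl ether by human CYP1A2 is monitored as luciferase luminescence. Substrate sits at Km (100uM); enzyme is 20nM. Values are scaled to 57 uM furafylline as maximal inhibition.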

In experiment [2] the target is Glucocorticoid receptor (Homo sapiens) (UniProt P04150). The experiment in a line: GR-EFC Redistribution (AID 451; calls by dose curve; also: potency is read from the fitted curve at half-maximal effect). The following applies: CHO-K1 GR-EFC translocation, beta-gal luminescence, 2 h. The gist of the method: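 CHO-K1 cells stably expressing nuclear-localized β-gal enzyme acceptor and GR fused C-terminally to the enzyme donor fragment; ligand-driven nuclear translocation restores β-gal by complementation. Compounds titrated up to 46 uM final, 2 h at 37 °C; luminescence read.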

For experiment [3], the target named is Cytochrome P450 3A4 (Homo sapiens) (UniProt P08684). In words: qHTS Assay for Activators of Cytochrome P450 3A4 (AID 885). Also: nearly all actives have a fitted effect of over 65% in size. The gist of the method:
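Using 20nM recombinant human CYP3A4 in potassium phosphate (200mM), substrate Luciferin-PPXE at 25uM, luminescent luciferin detection followed a 60-min RT NADPH reaction; data scaled to 57 uM ketoconazole.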

The target in experiment [4] is Cytochrome P450 2C19 (Homo sapiens) (UniProt P33261). The experiment in a line: qHTS Assay for Inhibitors and Substrates of Cytochrome P450 2C19 (AID 899). Also: potency is read from the fitted curve at half-maximal effect; nearly all actives have a fitted effect of over 60% in size. Put shortly:
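NADPH-dependent conversion of Luciferin-H EGE (10uM, at KM) by 5nM enzyme in 50mM KPO4, 60 min at 37C following 10 min compound preincubation. Stopped with luciferin detection buffer; luminescence read after 20 min.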
A general note: In qHTS, concentration-response curves come from the screen itself.

In experiment [5] the test system is Zika virus NS2B-NS3 protease. In words: Primary screen GU AMC qHTS for Zika virus inhibitors (AID 1347154).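 Also: 0% = no-inhibitor control and -100% = no-enzyme control; nearly all actives have a fitted effect of over 70% in size.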 The gist of the method:
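Unlinked Zika NS2B hydrophilic domain/NS3 protease domain noncovalent complex (25 nM final) in 10 mM Tris-HCl pH 8.0, 0.01% Tween 20, with AMC peptide substrate. Fluorescence (ex 340, em 450 nm) change over 15 min, room temperature; percent inhibition fitted to 4-parameter Hill equation.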

The nature of experiment [6]: Primary qHTS for small molecule stabilizers of the endoplasmic reticulum resident proteome: Secreted ER Calcium Modulated Protein (SERCaMP) assay (AID 1508630). Also: % is scaled to controls: 0 for no effect and ±100 for the full control effect. The gist of the method:
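The SH-SY5Y reporter protocol was run at 3 concentrations up to 38.3 uM (primary) or 11 concentrations (follow-up): 16 h compound, 100 nM thapsigargin for 4 h, then extracellular luciferase luminescence.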

The target in experiment [7] is Glucocorticoid receptor (Homo sapiens) (UniProt P04150). The experiment in a line: GR-GFP Redistribution (AID 450;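 active = compounds whose dose series gives a full or clear partial fitted curve of increased nuclear translocation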; also: potency is read from the fitted curve at half-maximal effect). The following applies: U2OS GR-GFP nuclear translocation, laser cytometry, 2 h.
The target in experiment [8] is 3',5'-cyclic-AMP phosphodiesterase 4B (Homo sapiens) (UniProt Q07343). The experiment in a line: qHTS Assay for Inhibitors of PDE-IV (AID 607; active = well fitted activation curve with a large enough effect in the main read-out, with a control signal flat, not every such curve was filed as active; also: % of control where 0% means no effect). Put shortly: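 Live HEK293 cells with a modified cyclic nucleotide-gated (CNG) channel report intracellular cAMP via membrane-potential dye fluorescence (ex 535/em 590 nm). Endogenous PDE-IV was targeted. Compounds were tested at up to 22.9 uM final; RO 20-1724 100 uM served as control.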

The nature of experiment [9]: qHTS Assay for Lipid Storage Modulators (AID 1519; calls by dose curve). The note with it: Drosophila S3 cells, BODIPY lipid droplet/cell ratio, laser cytometry, cells loaded with oleic acid; for activity change, negative = inhibition: at 57.5 µM (top of the series). Put shortly: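 Cells seeded at 5,000 per well were treated with compounds over a concentration series and loaded with oleic acid (400 uM, as added). Lipid droplet fluorescence (488 nm excitation, 500-530 nm channel) was read by laser-scanning cytometry and normalized to 20 uM Triacsin C.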

Experiment [10] deals with DNA dC->dU-editing enzyme APOBEC-3G (Homo sapiens) (UniProt Q9HC16). In words: qHTS for inhibitors of Vif-A3G interactions: Validation (AID 588379). Also: 0% is about no effect. The gist of the method:
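Yellow fluorescence (Ex 488, Em 500-530) of Vif-coexpressing HeLa A3G-eYFP cells, scanned by Acumen cytometer, reports blocked A3G degradation. Cells plated at 700/well overnight at 37 deg C before compound addition, then a further overnight compound incubation at 37 deg C.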

Experiment [11] can be described thus: NFAT Signaling Pathway (AID 444; active = well fitted curve in either direction with a large enough effect, not every such curve was filed as active;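 also: carbachol stimulus at about its EC50 of 1 µM final; % is scaled to controls: 0 for no effect and ±100 for the full control effect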). The following applies: Jurkat NFAT-bla M1, carbachol, beta-lactamase ratio, 5 h; at 17.2 µM (top of the series). The gist of the method: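 Jurkat cells carrying an NFAT-driven β-lactamase reporter and co-transfected muscarinic M1 receptor were treated with compound plus carbachol (1 uM final, an EC50 level) for 5 h at 37 °C. CCF4 loading followed for 1 h at RT; 460/530 nm ratio gave %activity.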

Experiment [12] in a line: Stat Signaling Pathway (AID 446; active = well fitted curve in either direction with a large enough effect, not every such curve was filed as active;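 also: ME-180 cervical cancer cells given 40 pM IL-6 alongside compound; SIE-controlled beta-lactamase reporter measured as 460/530 nm FRET emission ratio; % is scaled to controls: 0 for no effect and ±100 for the full control effect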). The following applies: ME-180 (cervical carcinoma) SIE beta-lactamase reporter, IL-6 stimulated, 5 h; at 17.2 µM (top of the series). The gist of the method:
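Overnight-plated ME-180 cells bearing a STAT Inducible Element beta-lactamase reporter; 5 h co-exposure to compound and 40 pM IL-6; values normalized to 300 pM IL-6 and 125 nM JAK inhibitor controls.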

In experiment [13] the target is Mitogen-activated protein kinase 10 (Mus musculus) (UniProt Q61831). The experiment in a line: JNK3 AlphaScreen Assay (AID 530; active = well fitted curve in either direction with a large enough effect, not every such curve was filed as active;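 also: kinase came from lysate of stimulated human HepG2 cells; signal reports phosphorylation of biotinylated GST-cJun 1-79 at Ser73 with 10 µM ATP; % is scaled to controls: 0 for no effect and ±100 for the full control effect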). Put shortly: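 Phosphorylation of biotinylated GST-cJun(1-79) at Ser73 is measured by AlphaScreen proximity luminescence. Enzyme is JNK3 in HepG2 lysates activated with interleukin-1beta and tumor necrosis factor alpha; ATP is 10 uM final.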
For orientation: In Alpha technology, singlet oxygen from a donor bead excites a nearby acceptor bead.

Experiment [14] deals with Ubiquitin carboxyl-terminal hydrolase 1 (Homo sapiens) (UniProt O94782). In words: Inhibitors of USP1/UAF1: Pilot qHTS (AID 504865). Also: nearly all actives have a fitted effect of over 35% in size. Also: potency is read from the fitted curve at half-maximal effect. The gist of the method:
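In 50mM HEPES pH 7.8 containing 0.5mM EDTA, 1mM TCEP, 0.1 mg/ml BSA and 0.01% Tween-20, 1nM USP1/UAF1 is exposed to compound for 15 min, then Ub-Rho (150nM final) is added and fluorescence is read over time.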

The mark [15] stands for this setting: measured here: cell count channel max response.
Setting [16] is: measured here: lipid channel max response.

Where “and” joins values, the source holds several entries; their conditions need not be identical. Identical values can stand only once. Results filed as inconclusive are left out. Calls of active or inactive are those of the source. Unless noted, calls follow the shape of the dose curve; as a rule, active = well fitted curve in the direction sought with a large enough effect; inconclusive = small, poorly fitted or top-dose-only effect, or another doubt; inactive = no such curve, though single readings can be large; an effect the other way counts as inactive or inconclusive. A value given as a limit tells only on which side of the number the result lay.

Sequence of DNA dC->dU-editing enzyme APOBEC-3G (Homo sapiens) (Q9HC16 whole entry, looked up): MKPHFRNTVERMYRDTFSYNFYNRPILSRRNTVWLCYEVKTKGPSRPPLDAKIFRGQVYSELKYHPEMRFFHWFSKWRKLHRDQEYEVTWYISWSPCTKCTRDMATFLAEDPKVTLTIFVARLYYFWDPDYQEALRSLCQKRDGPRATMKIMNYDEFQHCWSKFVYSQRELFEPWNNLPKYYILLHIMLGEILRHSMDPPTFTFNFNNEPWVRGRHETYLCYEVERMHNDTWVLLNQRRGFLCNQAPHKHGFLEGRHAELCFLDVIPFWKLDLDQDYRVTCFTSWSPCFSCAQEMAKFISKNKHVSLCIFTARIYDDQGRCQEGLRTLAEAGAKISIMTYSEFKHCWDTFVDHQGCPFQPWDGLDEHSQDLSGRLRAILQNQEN
Sequence of Glucocorticoid receptor (Homo sapiens) (P04150 whole entry, looked up, the tested form may be a part): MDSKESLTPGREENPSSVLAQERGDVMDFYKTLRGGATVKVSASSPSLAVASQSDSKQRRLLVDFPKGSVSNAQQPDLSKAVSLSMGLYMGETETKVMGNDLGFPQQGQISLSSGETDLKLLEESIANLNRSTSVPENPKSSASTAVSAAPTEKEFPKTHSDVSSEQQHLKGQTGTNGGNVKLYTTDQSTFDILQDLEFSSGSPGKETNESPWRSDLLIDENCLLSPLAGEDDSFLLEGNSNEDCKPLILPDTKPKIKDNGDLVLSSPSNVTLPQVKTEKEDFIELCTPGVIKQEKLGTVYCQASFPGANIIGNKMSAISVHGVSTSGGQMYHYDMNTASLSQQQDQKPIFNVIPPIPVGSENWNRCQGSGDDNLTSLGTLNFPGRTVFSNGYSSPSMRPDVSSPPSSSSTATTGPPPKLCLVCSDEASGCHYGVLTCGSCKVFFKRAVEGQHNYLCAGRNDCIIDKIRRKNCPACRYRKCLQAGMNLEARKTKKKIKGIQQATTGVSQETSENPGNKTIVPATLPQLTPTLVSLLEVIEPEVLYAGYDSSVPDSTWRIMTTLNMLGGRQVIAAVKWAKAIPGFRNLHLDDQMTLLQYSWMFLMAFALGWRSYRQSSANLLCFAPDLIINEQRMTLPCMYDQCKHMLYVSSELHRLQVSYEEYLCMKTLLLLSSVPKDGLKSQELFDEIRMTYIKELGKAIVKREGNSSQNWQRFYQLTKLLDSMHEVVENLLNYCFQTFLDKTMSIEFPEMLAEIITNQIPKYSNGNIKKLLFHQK
Sequence of Cytochrome P450 2C19 (Homo sapiens) (P33261 whole entry, looked up): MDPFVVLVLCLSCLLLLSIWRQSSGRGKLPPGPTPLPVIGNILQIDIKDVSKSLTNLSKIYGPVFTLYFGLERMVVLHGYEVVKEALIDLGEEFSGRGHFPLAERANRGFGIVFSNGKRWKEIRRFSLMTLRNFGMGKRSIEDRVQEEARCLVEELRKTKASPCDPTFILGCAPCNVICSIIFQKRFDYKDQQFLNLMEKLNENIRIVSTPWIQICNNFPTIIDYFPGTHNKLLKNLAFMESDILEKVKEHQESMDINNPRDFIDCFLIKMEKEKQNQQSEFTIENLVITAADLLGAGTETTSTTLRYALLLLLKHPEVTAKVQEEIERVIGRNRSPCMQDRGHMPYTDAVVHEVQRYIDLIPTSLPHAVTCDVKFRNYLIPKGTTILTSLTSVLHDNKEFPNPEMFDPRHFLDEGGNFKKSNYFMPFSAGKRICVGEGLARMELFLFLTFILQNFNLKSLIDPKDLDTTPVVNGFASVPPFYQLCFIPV
Sequence of Cytochrome P450 1A2 (Homo sapiens) (P05177 whole entry, looked up): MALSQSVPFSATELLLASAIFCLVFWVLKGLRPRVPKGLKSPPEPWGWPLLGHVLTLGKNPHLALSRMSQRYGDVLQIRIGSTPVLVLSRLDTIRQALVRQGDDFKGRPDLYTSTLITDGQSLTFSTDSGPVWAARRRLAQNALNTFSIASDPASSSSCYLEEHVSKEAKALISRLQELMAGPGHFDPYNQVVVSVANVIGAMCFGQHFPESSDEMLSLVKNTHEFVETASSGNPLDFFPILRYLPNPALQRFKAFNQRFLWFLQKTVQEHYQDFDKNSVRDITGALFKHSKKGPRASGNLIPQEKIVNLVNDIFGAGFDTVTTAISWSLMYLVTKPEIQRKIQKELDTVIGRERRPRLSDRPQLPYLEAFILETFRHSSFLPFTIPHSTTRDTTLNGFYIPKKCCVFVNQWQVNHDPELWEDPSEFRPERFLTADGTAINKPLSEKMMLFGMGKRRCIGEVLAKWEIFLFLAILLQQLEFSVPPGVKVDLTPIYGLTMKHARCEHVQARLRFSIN
Sequence of 3',5'-cyclic-AMP phosphodiesterase 4B (Homo sapiens) (Q07343 whole entry, looked up): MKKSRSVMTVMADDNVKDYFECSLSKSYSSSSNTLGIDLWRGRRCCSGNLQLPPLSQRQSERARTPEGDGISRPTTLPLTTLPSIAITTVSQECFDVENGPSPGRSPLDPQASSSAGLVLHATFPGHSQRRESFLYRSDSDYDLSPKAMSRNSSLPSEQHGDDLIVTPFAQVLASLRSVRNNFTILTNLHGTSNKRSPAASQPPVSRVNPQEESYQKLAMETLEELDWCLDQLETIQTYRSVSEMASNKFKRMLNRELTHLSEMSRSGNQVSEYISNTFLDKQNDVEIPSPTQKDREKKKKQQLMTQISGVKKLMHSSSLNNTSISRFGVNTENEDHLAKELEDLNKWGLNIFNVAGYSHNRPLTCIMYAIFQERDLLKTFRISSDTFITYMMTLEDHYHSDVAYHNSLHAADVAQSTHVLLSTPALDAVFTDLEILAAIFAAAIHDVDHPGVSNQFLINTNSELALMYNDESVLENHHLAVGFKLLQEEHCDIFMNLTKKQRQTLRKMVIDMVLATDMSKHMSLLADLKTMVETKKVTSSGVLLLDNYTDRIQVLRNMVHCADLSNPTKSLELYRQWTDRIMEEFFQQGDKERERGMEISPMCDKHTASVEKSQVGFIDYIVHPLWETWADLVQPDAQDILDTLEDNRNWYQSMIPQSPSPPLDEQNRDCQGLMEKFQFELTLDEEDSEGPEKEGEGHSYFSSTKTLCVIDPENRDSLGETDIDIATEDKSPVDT
Sequence of Ubiquitin carboxyl-terminal hydrolase 1 (Homo sapiens) (O94782 whole entry, looked up): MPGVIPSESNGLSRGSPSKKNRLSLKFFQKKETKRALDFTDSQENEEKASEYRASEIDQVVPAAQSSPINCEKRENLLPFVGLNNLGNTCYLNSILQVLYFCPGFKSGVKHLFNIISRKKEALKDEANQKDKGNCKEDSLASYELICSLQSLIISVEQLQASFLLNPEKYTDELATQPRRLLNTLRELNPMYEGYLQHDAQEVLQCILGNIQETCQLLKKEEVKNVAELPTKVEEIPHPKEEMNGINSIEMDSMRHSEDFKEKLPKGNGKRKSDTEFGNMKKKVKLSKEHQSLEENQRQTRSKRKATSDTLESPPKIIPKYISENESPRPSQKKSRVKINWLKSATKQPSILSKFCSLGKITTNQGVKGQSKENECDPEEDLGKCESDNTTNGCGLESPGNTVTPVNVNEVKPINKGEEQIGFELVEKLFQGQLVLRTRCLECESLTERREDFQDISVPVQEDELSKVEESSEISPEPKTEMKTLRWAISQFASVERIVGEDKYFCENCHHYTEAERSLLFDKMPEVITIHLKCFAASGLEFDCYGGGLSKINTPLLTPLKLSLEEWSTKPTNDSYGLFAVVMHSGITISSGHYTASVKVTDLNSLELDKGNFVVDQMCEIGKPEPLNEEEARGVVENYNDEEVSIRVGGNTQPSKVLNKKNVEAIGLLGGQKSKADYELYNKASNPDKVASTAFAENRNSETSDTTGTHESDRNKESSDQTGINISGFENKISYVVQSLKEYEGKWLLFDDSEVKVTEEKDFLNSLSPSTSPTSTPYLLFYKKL
Sequence of Cytochrome P450 3A4 (Homo sapiens) (P08684 whole entry, looked up): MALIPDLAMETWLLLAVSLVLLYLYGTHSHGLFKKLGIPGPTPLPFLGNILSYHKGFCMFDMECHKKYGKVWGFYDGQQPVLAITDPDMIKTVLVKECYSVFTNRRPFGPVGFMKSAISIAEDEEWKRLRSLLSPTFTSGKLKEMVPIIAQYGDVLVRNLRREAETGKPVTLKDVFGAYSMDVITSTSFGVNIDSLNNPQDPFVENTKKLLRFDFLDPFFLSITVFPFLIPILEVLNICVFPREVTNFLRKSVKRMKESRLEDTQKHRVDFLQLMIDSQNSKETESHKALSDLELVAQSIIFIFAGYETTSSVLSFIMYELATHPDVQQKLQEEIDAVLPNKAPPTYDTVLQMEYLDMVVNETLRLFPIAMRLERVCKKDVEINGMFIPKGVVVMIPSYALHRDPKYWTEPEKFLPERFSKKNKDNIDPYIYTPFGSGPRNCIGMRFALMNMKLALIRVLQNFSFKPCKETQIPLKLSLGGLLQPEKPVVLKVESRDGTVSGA

As for `COC(=O)C1=C(C)NC(C)=C([N+](=O)[O-])[C@@H]1c1ccccc1C(F)(F)F`, the Potency in [1] is 39.8 µM (active); in [2], > 46 µM (inactive); in experiment [4] it was 0.126 µM (active). Also, the Potency entry in [3], in experiment [5] and in experiment [6] was “inactive” throughout.

Consider `CC[N+](C)(CC)CC(=O)Nc1c(C)cccc1C`, for which the Potency in experiment [7] and in experiment [2] was > 46 µM (inactive) in each case. The Potency entry in experiment [8], in [10], in experiment [5] and in [6] was “inactive” throughout. The activity change, negative = inhibition in [9] is 0.67% (inactive). In addition, the max response in experiment [9] (setting [15]) was -9.49%; in experiment [9] (setting [16]) it was -8.79%.

For `C[C@@H](C(=O)O)c1ccc(-c2ccccc2)c(F)c1`, the Potency in [1] was 10 µM (active); in experiment [7], > 20.6 µM (inactive) and > 46 µM (inactive); in experiment [2] it was > 20.6 µM (inactive) and > 46 µM (inactive); in experiment [4], 0.631 µM (active). Further, the activity change, negative = inhibition in experiment [11] was 3.63% (inactive). In addition, the activity, negative = inhibition in experiment [12] was 1.05% (inactive). In addition, the Potency entry in [13], in [8], in [14], in [10], in experiment [5] and in [6] was “inactive” in each case.

Consider `O=C(Nc1ccccc1)N[C@H]1C[C@H](C(=O)O)Nc2cc(Cl)cc(Cl)c21`, for which the Potency in [2] is > 46 µM (inactive). In addition, the Potency result in experiment [8], in experiment [10], in experiment [5] and in experiment [6] was “inactive” throughout. In addition, the activity change, negative = inhibition in [9] is 6.02% (inactive). Moreover, the max response is -4.62% in [9] (setting [15]) and 0.745% in [9] (setting [16]).

Consider `Cc1sc(N)c(C(=O)c2cccc(C(F)(F)F)c2)c1C`, for which the Potency in experiment [1] is 15.8 µM (active); in experiment [7] it was > 46 µM (inactive); in experiment [2] it was > 46 µM (inactive); in experiment [14] it was 50.1 µM (active). For the same compound, the Potency entry in experiment [3], in experiment [10], in experiment [5] and in experiment [6] was “inactive” each time.

`COC(=O)[C@H]1[C@@H]2C[C@H]3c4[nH]c5ccccc5c4CCN3C[C@@H]2CC[C@@H]1O`: the Potency entry in experiment [13], in [8], in experiment [10], in experiment [5] and in experiment [6] was “inactive” in each case. Moreover, the activity change, negative = inhibition in experiment [9] is 4.47% (inactive). Further, the max response in experiment [9] (setting [15]) was -3.24%; in experiment [9] (setting [16]), 4.05%.

With `CC1(C)CO[C@H](CC(=O)O)CN1`, the Potency in [7] was > 46 µM (inactive); in experiment [4], 5.01 µM (active). For the same compound, the Potency entry in experiment [13], in experiment [8], in experiment [10], in experiment [5] and in [6] was “inactive” throughout. For the same compound, the activity change, negative = inhibition in experiment [9] is -3% (inactive). The max response is -8.35% in experiment [9] (setting [15]) and -12.8% in experiment [9] (setting [16]).

These data come from PubChem BioAssay (NCATS).
